Bioassay records (PubChem BioAssay)
An excerpt weighted towards active compounds, which were near 7.2% of everything screened.
Sm TGR block: S. mansoni TGR enzyme inhibition; AID 485364; purified TGR, DTNB reduction, TNB absorbance 405 nm; actives 3% (n = 360,000); Potency, µM (highest dose often 114 µM), without a hit: at the highest dose activity change, negative = inhibition, actives largely listed as inhibitors; Q962Y6; further: nearly all actives have a fitted effect of over 60% in size
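First, TGR (20 nM dispensed) and NADPH were mixed with compound. Second, a 15 min room-temperature incubation followed. Third, further NADPH and then DTNB were added to start the reaction. Finally, TNB absorbance was monitored kinetically.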
Marburg entry inh: Marburg virus entry inhibition | actives 1.8% (n = 300,000) | Marburg virus pseudotyped entry inhibition, cell reporter | Potency, µM (top dose mostly 37.8 µM), for inactives: at the top dose activity change, negative = inhibition, actives largely listed as inhibitors; calls by dose curve; tested in HEK293 cells
RE007 growth inh: less growth of the S. pombe RE007 Vpr strain; S. pombe RE007 Vpr strain, BacTiter-Glo ATP luminescence, 24 h; Potency, µM (top dose mostly 92.2 µM), for inactives: at the top dose activity change, negative = less growth, actives largely listed as inhibitors; actives 0.21% (n = 360,000); active means well fitted falling curve with a large enough effect; inconclusive means small, poorly fitted or top-dose-only effect; inactive means no such curve, though single readings can be large or run the other way; further: nearly all actives have a fitted effect of over 50% in size
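Fission yeast RE007 carrying one integrated HIV-1 vpr copy, seeded at OD 0.01 in PMG+AL medium with 23 nL pinned compound. Grown 24 h at 30 degrees; viability read by BacTiter-Glo luminescence after 5 min.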
FMDV antiviral: blocks foot and mouth disease virus | actives 1.2% (n = 410,000) | Potency, µM (doses to about 57.9 µM), without a hit: at the highest dose activity change, negative = inhibition, actives largely listed as inhibitors | FMDV antiviral cell-based qHTS; calls by dose curve; tested in HEK293T cells; further: read-out not given here; nearly all actives have a fitted effect of over 45% in size
HCV inh: HCV inhibition; AID 651820; Huh7.5.1 HCVcc-Cre infection, luciferase reporter, 44 h; Potency, µM (titrated, usually from 41.8 µM), for the others: at the top dose activity change, negative = inhibition, actives largely listed as inhibitors; actives 3.4% (n = 340,000)
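1,000 cells/well; 4 h culture; + compound; + HCVcc-Cre (~0.5 moi); 44 h; luciferase substrate, RT 15 min; read 15 sec.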
LASV entry inh: inhibitors of Lassa virus binding or cell entry. AID 540256. Potency, µM (series often up to 37.9 µM), without a hit: at the highest dose activity change, negative = inhibition, actives largely listed as inhibitors. actives 1.2% (n = 300,000). Lassa virus pseudotype entry inhibition, cell reporter; calls by dose curve; tested in HEK293 cells; further: nearly all actives have a fitted effect of over 50% in size
* marks the source's active call; other numbers are inactive results; i = inactive; ? = inconclusive; nt = no result shown; [ ] = another dose, or the depositor's remark. Unless noted, the call rests on the fitted dose curve; in most records, active means well fitted curve in the direction sought with a large enough effect; inconclusive means small, poorly fitted or top-dose-only effect, or another doubt; inactive means no such curve, though single readings can be large; an effect the other way counts as inactive or inconclusive. On the % scale 0 is the no-effect control and ±100 the full control effect; potency means the concentration at half of the fitted maximal effect.

SMILES	Sm TGR block	Marburg entry inh	RE007 growth inh	FMDV antiviral	HCV inh	LASV entry inh
CCN(CC)CCCNC(=O)/C=C/C(=O)O	2.5µM*	19%[46.1 µM]	10%	3%	-4%	3%
COc1ccc(S(=O)(=O)N2CCN(CC(=O)c3ccc(O)c(O)c3)CC2)cc1	20µM*	nt	2%	-14%	-17%	nt
Cc1ccc(SCC(=O)NCCc2ccccc2)cc1	9%	-8%[46.1 µM]	0%	18%	8%	?
Cn1c(N)c(C(=O)COC(=O)c2cc(C(F)(F)F)nc3ccccc23)c(=O)n(Cc2ccccc2)c1=O	36%	-26%	0%	-29%	3%[8.37 µM]	-6%
Cc1ncc(C[n+]2csc(CCOC(=O)CC34CC5CC(CC(C5)C3)C4)c2C)c(N)n1	45µM*	2%	i	-17%	?	1%
Cc1nc2ccccc2n1CCOc1ccccc1	28%	?	-12%	?	?	20%
O=C(Cn1cccc1)N1CCN(C(c2ccccc2)c2ccccc2)CC1	40µM*	1%	-21%	5%	-23%	-2%
N/C(Cc1cccc2ccccc12)=N\OC(=O)c1ccc(Br)o1	45µM*	nt	nt	nt	nt	nt
C=CCN(c1ccccc1)S(=O)(=O)c1cccc(C(=O)Nc2cc(C)ccn2)c1	1%	8.9µM*	-22%	16%	?	18µM*
O=C(NCCC(=O)N1CCN(c2ccc(F)cc2)CC1)c1ccco1	45µM*	18%	-6%	-2%	14%	1%
Fc1ccccc1OCCCCCCN1CCCC1	-22%	-16%	-12%	-2%	7.9µM*	-1%
Cc1cc(C)c(C(=O)NCc2nc(-c3cccc(NC(=O)C4CCCN(C)C4)c3)oc2C)[nH]1 (configuration not stated)	nt	nt	nt	-6%	nt	nt
Cn1c(N)c(C(=O)CCl)c(=O)n(Cc2ccccc2)c1=O	11µM*	4%	1%	28µM*	4%	-1%
c1ccc(-c2nc(-n3nc4ccccc4n3)nc3ccccc23)cc1	9%	?	-1%	-12%	14µM*	?
COC(=O)c1ccc(NCc2c(O)ccc(O)c2Br)cc1Cl	nt	?	-8%	?	11µM*	-17%
CCOC(=O)c1c(NC(=O)COc2ncnc3ccccc23)sc(C(C)=O)c1C	1%	-31%	-4%	-5%	7.1µM*	-11%
CCc1cc(N2CCOCC2)cc2c1[nH]c1ccccc12	-33%	-3%	-3%	-3%	7.1µM*	2%
Cc1ccc(OCCCn2c(CO)nc3ccccc32)cc1	1%	-33%	4%	-19%	2%	-27%
C/C(=N\Nc1ccc(Cl)c(C(=O)O)c1)c1ccccn1	-1%	nt	-2%	1%	8%	nt
CCOC(=O)C1=C(C)OC(N)=C(C#N)[C@H]1c1cc2ccccc2nc1N1CCCCC1	nt	1%	nt	nt	nt	nt
CCCCNC(=O)CCCn1c(=O)c2ccccc2n(Cc2cccc(Cl)c2)c1=O	-6%	3%[46.1 µM]	nt	-22%	nt	-3%[46.1 µM]
COc1ccc2c(c1)OC[C@H]1[C@H]2N2C(=O)c3cc(OC)c(OC)cc3NC(=O)[C@@]2(C)[C@H]1c1ccccc1	-9%	nt	-1%	0%	7.1µM*	nt
Cc1ccccc1OC(=O)CSc1nnc(-c2ccc(F)cc2)o1	0%	17%[46.1 µM]	nt	-25%	nt	6%[46.1 µM]
CCCOc1ccc(N2C(=O)CC(N3CCN(c4nc5ccccc5s4)CC3)C2=O)cc1 (configuration not stated)	40µM*	4%	?	-27%	-6%	5%
COc1ccccc1CNc1nc(-c2ccc(N(C)C)cc2)nc2ccccc12	nt	nt	nt	18%	nt	nt
SMILES	Sm TGR block	Marburg entry inh	RE007 growth inh	FMDV antiviral	HCV inh	LASV entry inh
COc1ccc(-c2[nH]c(-c3ccc(O)cc3)nc2-c2ccccc2)cc1	-9%	?	nt	-12%	nt	?
CCOc1ccc(C(=O)c2cn(Cc3ccccc3)c3c(F)cc(F)cc3c2=O)cc1	1%	-6%[46.1 µM]	nt	-17%	nt	0%[46.1 µM]
O=C1C2C3C=CC(C3=C(c3ccccc3)c3ccccc3)C2C(=O)N1Cc1ccccc1 (configuration not stated)	7.9µM*	?	?	?	11µM*	?
COc1ccc(C(=O)N/N=C/c2ccccn2)cc1OC	1%	-20%	-5%	-5%	-12%	17%
COc1ccc(-c2noc(CCC(=O)Nc3cccc(C)c3)n2)cc1	4%	16%	-4%	-28%	?	-29%
CC(=O)N/C(=C\c1ccccc1)C(=O)OCC(=O)NC1CCCC1	-1%	11%	19%	3%	5%	4%
Cc1ccc(S(=O)(=O)N(C)C)cc1NC(=O)CN1C(=O)NC(Cc2c[nH]c3ccccc23)C1=O (configuration not stated)	0%	nt	6%	9%	2%	nt
CCOC(=O)C(NC(=O)CCl)(Nc1sc(C)c(CC)c1C#N)C(F)(F)F (configuration not stated)	16µM*	-41%	-18%	?	?	?
Cn1cc(CN(C(=O)Nc2ccccc2)C2CCCCC2)c2ccccc21	7%	-3%[46.1 µM]	nt	27%	nt	?
COc1ccc(OCC(=O)NNC(=O)C(=O)Nc2ccccc2)cc1	nt	nt	-5%	10%	-17%	nt
CCOC(=O)N1CCC(NC(=O)CS(=O)Cc2nc(-c3ccccc3C)oc2C)CC1 (configuration not stated)	13µM*	nt	-9%	-19%	?	nt
COc1ccccc1Nc1c2c(nc3ccc(N)cc13)CCCC2	-2%	nt	-24%	-19%	?	nt
CC(=O)Nc1ccccc1-c1nc(CNC(=O)c2ccc(-c3ccccc3F)cc2)c(C)o1	nt	nt	nt	16%	nt	nt
O=C(CC1Oc2ccccc2NC1=O)NC1CC1 (configuration not stated)	79µM*	0%	nt	nt	nt	nt
COC(=O)c1ccccc1NC(=O)NCc1ccc2c(c1)CCN2C(=O)c1ccccc1	9%	nt	nt	-27%	nt	?
CCCCn1nc2cc(C(=O)NCc3ccccc3OC)ccc2c1OCC	2%	nt	17%	8%	3.5µM*	nt
CCCN1C(=O)c2ccccc2NC1c1ccc(Cl)c(Cl)c1 (configuration not stated)	-76%	nt	3%	-5%	?	nt
